Assay: adipocyte viability effects, profiling panel, cell-based, 3T3-L1 adipocytes, calcein-AM fluorescence, 48 h, basal (AID 1163); also: test concentration not given here
Conditions: 3T3-L1 adipocytes viability, higher = more signal

Question: For `COc1cc(Cc2cc3c(c(-c4ccccc4)n2)[Si](C(C)C)(C(C)C)OC3)cc(OC)c1OC`, which z-score is on record?
Answer: 0.609

Question: With `COCCOC(=O)N1C(=O)[C@@]2(c3cc(C#CCC(C(=O)OC)C(=O)OC)ccc31)[C@H](C(N)=O)[C@H]1C(=O)O[C@H](c3ccccc3)[C@H](c3ccccc3)N1[C@@H]2c1ccccc1OCCO` as the molecule, how does the z-score read?
Answer: 1.27

Question: For `C[C@@]1([C@@H](NS(=O)(=O)c2cccc3cccnc23)c2ccc(-c3ccccc3)cc2)C[C@H]1C1CCCCC1`, which z-score is on record?
Answer: -0.516

Question: Which z-score does the source give for `C=C(C(=O)CC[C@@H](OC(=O)c1ccccc1-c1ccccc1C(=O)O)c1ccc(CO)o1)C(C)C` here?
Answer: 0.231

Question: For `CCOC(=O)C1=CCC(c2cccn2C(=O)OC(C)(C)C)N(S(=O)(=O)c2ccc(C)cc2)C1` (centres undefined), which z-score is on record?
Answer: -0.838

Question: For `O=C1N(Cc2ccccc2)c2ccccc2C[C@@]12N=C(c1ccc(OCCCO)cc1)O[C@H]2c1ccccc1`, which z-score is on record?
Answer: 0.84

Question: With `Cc1ccc(S[C@]2(C(=O)NC3CC3)CC(=O)N(C3Cc4ccccc4C3)[C@@H]2c2ccc(CO)cc2I)cc1` as the molecule, how does the z-score read?
Answer: 0.689

Question: Which z-score does the source give for `CCc1cccc(NC(=O)O[C@H]2[C@H](OC(=O)Nc3ccccc3-c3ccccc3)[C@H](OC(=O)Nc3ccccc3-c3ccccc3)[C@@H](OC)O[C@@H]2CO)c1` here?
Answer: -0.228

Question: Which z-score does the source give for `CC(C)C[C@H]1NC(=O)CNC(=O)[C@@]23C(=O)N[C@@H](Cc4ccccc4)C2[C@H](C)[C@@]2(C)O[C@H]2C3/C=C/C/C=C\CNC1=O` (some centres undefined) here?
Answer: 0.535

Question: Which z-score does the source give for `C=C(/C=C\CNS(=O)(=O)c1ccc(C)cc1)[C@H](O)[C@H]1CCCN1S(=O)(=O)c1ccccc1[N+](=O)[O-]` here?
Answer: 0.186

Question: Which z-score does the source give for `C[C@]1(C(=O)O)c2ccccc2C(=O)N(Cc2cc(C(F)(F)F)cc(C(F)(F)F)c2)[C@H]1c1ccc(CO)cc1` here?
Answer: 0.261

Question: Which z-score does the source give for `COC(=O)C(CC#Cc1ccc2c(c1)[C@]1(C(=O)N2)[C@H](c2ccc(OCCO)cc2)N2[C@H](c3ccccc3)[C@H](c3ccccc3)OC(=O)[C@H]2[C@@H]1C(N)=O)C(=O)OC` here?
Answer: 0.251

Question: Which z-score does the source give for `CN1C(=O)C2C=CC(C(O)c3ccc(I)cc3)N(N(c3ccccc3)c3ccccc3)C2C1=O` (centres undefined) here?
Answer: -1.15

Question: With `COc1ccc([Si](C)(C)[C@@H]2[C@@H](CC(=O)N(CCO)Cc3ccccc3)O[C@]3(C(=O)N(Cc4cccc(I)c4)c4ccccc43)[C@H]2C)cc1` as the molecule, how does the z-score read?
Answer: 1.05

Question: With `COc1ccc([Si](C)(C)[C@H]2[C@H](CC(=O)N3CCC[C@H]3CO)O[C@@]3(C(=O)N(Cc4cccc(N5CCCCC5=O)c4)c4ccccc43)[C@@H]2C)cc1` as the molecule, how does the z-score read?
Answer: 0.112

Question: With `O=C1C2C=CC(C(O)C3CCCCC3)N(Nc3ccccc3F)C2C(=O)N1c1ccccc1` (centres undefined) as the molecule, how does the z-score read?
Answer: 0.1

Question: With `C=C(COC)/C(=C/C[C@@H](OC(C)=O)c1cccc(OCCO)c1)c1cnc2ccccc2c1` as the molecule, how does the z-score read?
Answer: 1.35

Question: Which z-score does the source give for `COC(=O)C1=CC(c2ccc(CO)cc2)=CC(C2CC2)N(Cc2cc3c(cc2Br)OCO3)C=C1C(=O)OC` (centres undefined) here?
Answer: 0.679

Question: With `O=C/C=C/c1ccc(-c2ccccc2)cc1` as the molecule, how does the z-score read?
Answer: 0.919

Question: With `COc1ccc(C(O)C2C=CC3C(=O)N(C)C(=O)C3N2Nc2ccccc2)cc1` (centres undefined) as the molecule, how does the z-score read?
Answer: -0.221

Question: With `COCCOC(=O)N1C(=O)[C@@]2(c3cc(C#CCNC(N)=O)ccc31)[C@H](c1ccccc1OCCO)N1[C@H](c3ccccc3)[C@H](c3ccccc3)OC(=O)[C@H]1[C@@H]2C(=O)N1CCCCCCC1` as the molecule, how does the z-score read?
Answer: -0.0319

Question: With `CC1C2C(CCCO)=CC(C3C(=O)N(C(N)=O)C(=O)C23)N1Cc1cccc(OC(F)(F)F)c1` (centres undefined) as the molecule, how does the z-score read?
Answer: -0.528

Question: Which z-score does the source give for `CCCC=C(CCC)[C@@H](NC(=O)c1ccc(C(=O)OC)cc1)c1ccc(C(=O)OC)cc1` here?
Answer: -0.454

Question: Which z-score does the source give for `COc1ccc(C#Cc2ccc3c(c2)[C@]2(C(=O)N3)[C@H](c3ccccc3OCCO)N3[C@H](c4ccccc4)[C@H](c4ccccc4)OC(=O)[C@H]3[C@@H]2C(=O)NC[C@H](O)c2ccccc2)cc1` here?
Answer: 0.449

Question: For `C=C(C(=O)CC[C@@H](OC(=O)c1ccccc1-c1ccccc1C(=O)O)c1cccc(OCCO)c1)C(C)C`, which z-score is on record?
Answer: 0.647

Question: With `C[C@]1(C(=O)NC2CC2)c2ccccc2C(=O)N(Cc2cc(F)cc(C(F)(F)F)c2)[C@H]1c1ccc(CO)cc1` as the molecule, how does the z-score read?
Answer: 0.274

Question: For `C=C(COC)C(=O)CC[C@H](OC(C)=O)c1ccccc1OCCO`, which z-score is on record?
Answer: 2.22

Question: With `CCOC(=O)C[C@H]1[C@H](OC(=O)Cc2ccc3c(c2)OCO3)[C@@H](NC(=O)CC(C)C)c2cc(OCCCO)ccc2N1C(=O)c1ccc2ccccc2n1` as the molecule, how does the z-score read?
Answer: 1.37

Question: Which z-score does the source give for `O=C1C[C@@](C(=O)NCC(F)(F)F)(c2ccc([N+](=O)[O-])cc2)[C@@H](c2ccc(CO)cc2I)N1CC12CC3CC(CC(C3)C1)C2` here?
Answer: 0.463
